High-throughput results: PubChem, National Center for Advancing Translational Sciences (NCATS)
IL1B secr inh: qHTS for Inhibitors of Inflammasome Signaling: IL-1-beta AlphaLISA Primary Screen; THP-1 LPS/ATP IL-1B secretion, AlphaLISA, 16 h; stronger effect = lower value; activity change, % at 57.5 µM; actives 4.7% (n = 360,000); AID 743279, 2014; in the data active = activity change below about -50%; inconclusive = mostly about -30% to -49%; note: % is set by controls: 0 for no effect and ±100 for the full control effect
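THP-1 cells pretreated 1 hr with compounds (up to 57.5 uM final), then stimulated with LPS (250 ng/mL final) plus ATP (1.25 mM final); secreted IL-1B measured by AlphaLISA after 16 hr, decreased signal indicating inhibition.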
TDP1 inh: qHTS Assay for Inhibitors of Tyrosyl-DNA Phosphodiesterase (TDP1); Potency, µM (titrated, usually from 130 µM), without a hit: at the highest dose activity change, negative = inhibition, actives largely listed as inhibitors; recombinant TDP1, AlphaScreen DNA substrate cleavage; actives 0.28% (n = 350,000); note: potency is the fitted concentration of half-maximal effect; % is set by controls: 0 for no effect and ±100 for the full control effect; nearly all actives have a fitted effect of over 40% in size
Target sequence (Q9NUW8 whole entry, looked up): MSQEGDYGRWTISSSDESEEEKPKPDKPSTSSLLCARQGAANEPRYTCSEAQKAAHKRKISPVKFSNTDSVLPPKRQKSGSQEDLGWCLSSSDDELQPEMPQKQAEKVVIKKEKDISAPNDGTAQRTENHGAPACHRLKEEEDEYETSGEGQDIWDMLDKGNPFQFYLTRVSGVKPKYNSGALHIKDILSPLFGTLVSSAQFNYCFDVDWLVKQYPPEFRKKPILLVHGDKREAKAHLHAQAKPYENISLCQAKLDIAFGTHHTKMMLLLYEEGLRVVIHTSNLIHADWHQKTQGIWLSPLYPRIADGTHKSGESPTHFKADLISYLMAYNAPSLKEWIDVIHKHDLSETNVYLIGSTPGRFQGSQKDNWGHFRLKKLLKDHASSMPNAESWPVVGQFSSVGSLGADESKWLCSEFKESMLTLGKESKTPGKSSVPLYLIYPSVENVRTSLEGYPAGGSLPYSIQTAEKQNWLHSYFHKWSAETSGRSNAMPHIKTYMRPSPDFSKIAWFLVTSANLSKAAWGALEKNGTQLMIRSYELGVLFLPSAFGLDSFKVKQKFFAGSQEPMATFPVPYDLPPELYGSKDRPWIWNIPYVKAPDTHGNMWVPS
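Compounds were preincubated with Tdp1 (1 nM final) for 15 min at room temperature before substrate (15 nM final) started a 5 min reaction; beads (10 ug/ml final) were then added for 10 min before AlphaScreen detection.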
TGFb inhibitor: qHTS for Inhibitors of TGF-b; Potency, µM (titrated, usually from 46.1 µM), for the others: top-dose activity, negative = inhibition, hits mostly inhibitors; AID 588855, 2011; HepG2 CAGA-GFP TGF-b/SMAD3 reporter, GFP fluorescence, 18 h; TGF-beta stimulated, 500 pg/mL final; actives 1.2% (n = 410,000); note: potency is the fitted concentration of half-maximal effect; % is set by controls: 0 for no effect and ±100 for the full control effect; nearly all actives have a fitted effect of over 65% in size
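TGF-beta reporter screen: HEPG2 CAGA-GFP, 1% FBS, 500 pg/mL TGF-beta final, 18 h; per-cell GFP summed per well; curves fitted and categorized by class.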
HepG2 tox: qHTS for Inhibitors of TGF-b: Cytotox Counterscreen; HepG2 CAGA-GFP viability, ATP luminescence, 18 h; Potency, µM (highest dose often 46.1 µM), without a hit: at the highest dose activity change, negative = cytotoxicity, most hits filed as cytotoxic; actives 0.76% (n = 410,000); note: potency is the fitted concentration of half-maximal effect
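HepG2 CAGA-GFP cells (1000/well, DMEM with 1% FBS) received compound, then TGF-beta at 500 pg/mL final, and were incubated 18 hours at 37 degrees C. Viability was read by CellTiter-Glo luminescence. Media-only wells were set as complete cell-killing and DMSO as no toxicity.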
DT40 TDP1 CPT: qHTS for Inhibitors of human tyrosyl-DNA phosphodiesterase 1 (TDP1): qHTS in cells in presence of CPT. chicken DT40 Tdp1-/-;hTDP1 cells + 20 nM CPT, ATP luminescence, 48 h. Potency, µM (top dose mostly 46.2 µM), for inactives: at the top dose activity change, negative = growth inhibition, actives largely listed as inhibitors. actives 12% (n = 420,000); note: potency is the fitted concentration of half-maximal effect; % is set by controls: 0 for no effect and ±100 for the full control effect; nearly all actives have a fitted effect of over 55% in size
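Cell growth measured by CellTiter-Glo luminescence after a minimum 48 h, 37 C compound exposure with 20 nM CPT in Tdp1-knockout DT40 cells stably expressing hTDP1, seeded 400/well; qHTS titration format.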
TDP1 cell noCPT: qHTS for Inhibitors of human tyrosyl-DNA phosphodiesterase 1 (TDP1): qHTS in cells in absence of CPT; DT40 Tdp1-/- hTDP1 cells, no CPT, ATP luminescence, 48 h; Potency, µM (doses to about 46.2 µM), inactives show at the top dose activity change, negative = growth inhibition, hits mostly inhibitors; actives 15% (n = 420,000); note: potency is the fitted concentration of half-maximal effect; % is set by controls: 0 for no effect and ±100 for the full control effect; nearly all actives have a fitted effect of over 55% in size
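Cells were dispensed at 400 per well, compounds added by pin tool, plates incubated ≥48 hr at 37 °C, then CellTiter-Glo added for 30 min at room temperature before luminescence reading. Line: DT40 Tdp1-/- complemented with hTDP1; camptothecin omitted.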
An asterisk follows results filed as active; ? = inconclusive; . = no result given; [ ] = remark or other dose. Hits are enriched below; roughly 19% of the tested compounds scored in any of these assays. Unless noted, calls come from the whole dose curve; as a rule, active = well fitted curve in the direction sought with a large enough effect; inconclusive = small, poorly fitted or top-dose-only effect, or another doubt; inactive = no such curve, though single readings can be large; an effect the other way counts as inactive or inconclusive.

SMILES	IL1B secr inh	TDP1 inh	TGFb inhibitor	HepG2 tox	DT40 TDP1 CPT	TDP1 cell noCPT
CCCCn1c2nc3ccccc3nc2c2c(=O)n(CC(C)C)cnc21	-9	.	0%	-2%	1%	21%
CCOC(=O)c1c(C)nc2sc3c(=O)n(-c4ccc(C)cc4)cnc3c2c1-c1ccc(OC)cc1	14	-3%	-6%	-13%	-9%	-11%
Cc1ccc(NC(=O)CN(C)C(=O)CSc2nc(C)cc(C)n2)cc1	-16	0%	?	4%	-22%	?
CC(C)S(=O)(=O)N1CCN(c2ccnc3cc(Cl)ccc23)CC1	.	-8%	-1%	12%	?	?
CC(OC(=O)c1ccc2ncsc2c1)C(=O)Nc1cccc(Cl)c1 (centres undefined)	-1	0%	-8%	-3%	-19%	?
O=C(Nc1ccc(CN2CCOCC2)cc1)c1ccc(Cl)cc1Cl	0	.	?	-72%	-26%	-11%
CCNc1nc(C#N)nc(N2CCCCC2)n1	.	1%	-1%	-26%	?	?
Cc1ccc(C)c(SCC(=O)Nc2ccc(C)c(S(=O)(=O)N3CCOCC3)c2)c1	-6	-5%	?	-17%	23µM*	13µM*
CC(c1nc2ccccc2[nH]1)n1c(=O)c(-c2cccnc2)nc2ccccc21 (centres undefined)	-88*	.	.	.	23µM*	?
CCc1ccc(NC(=O)C(C)OC(=O)c2ccc(NS(=O)(=O)c3ccc(C)c([N+](=O)[O-])c3)cc2)cc1 (centres undefined)	-77*	8%	?	-2%	?	?
O=C(c1cnccn1)N1CCC2(CC1)CCN(c1ccncc1)CC2	.	.	.	.	-4%	-28%
O=C1NC[C@H](Cc2ccccc2)N(C[C@@H]2CCCN2C[C@H](Cc2ccc(O)cc2)N2C[C@H](Cc3ccccc3)N(CCc3ccccc3)C(=O)C2=O)C1=O	-80*	.	.	.	?	-30%
CCOC(=O)C1CCN(c2nc3ccccc3nc2C(C#N)C(=O)OC(C)C)CC1 (centres undefined)	-17	4%	-2%	-2%	16µM*	12µM*
Cn1nc(-c2ccc(F)cc2)nc2c(=O)n(C)c(=O)nc1-2	.	1%	0.89µM*	0.89µM*	0.45µM*	0.63µM*
O=C(N[C@@H]1c2ccccc2C2(CCN(C(=O)c3cc4ccccc4oc3=O)CC2)[C@H]1O)c1cccnc1	.	.	.	.	-1%	-6%
CCOC(=O)C(=C1Nc2ccccc2N1)n1c(-c2ccco2)nc2ccccc21	3	.	.	.	7.3µM*	?
COc1ccc(/C=C2/C(=O)ON=C2c2ccccc2)cc1OC	-102*	-5%	?	-71%	?	15µM*
COc1ccccc1C1CCN(Cc2ccc(Cl)cc2Cl)CC1	18	.	34%	-3%	?	13%
Oc1ccc(/C=N/N(c2ccccc2)c2ccccc2)cc1O	-23	2%	?	-28%	10µM*	?
O=C(Nc1nnc(-c2ccc3c(c2)CCCC3)o1)C1CCCCC1	-2	7%	6%	1%	15µM*	?
CN(CC(=O)Nc1cccc(F)c1)C(=O)c1cc(-c2cccs2)nn1-c1ccccc1	-6	-4%	0%	-7%	?	16µM*
COc1ccc(Cn2c(CO)cnc2SCc2cccc(C)c2)cc1	.	9%	1%	-10%	?	26µM*
O=C(c1ccco1)N1CCN(Cc2cc(=O)c(OCc3ccc(F)cc3)co2)CC1	-5	-5%	18%	-7%	?	7%
COc1ccc(-c2c3c(nc4sc(C(=O)Nc5ccccc5)c(N)c24)CCC3)cc1	?	.	?	-29%	-10%	?
CCOc1ccc(NC(=S)N2CCC(C(=O)c3ccc(OC)cc3)CC2)cc1	-7	.	-3%	-9%	16µM*	18µM*
SMILES	IL1B secr inh	TDP1 inh	TGFb inhibitor	HepG2 tox	DT40 TDP1 CPT	TDP1 cell noCPT
CC(NC(=O)CSC1=NCCS1)c1ccccc1 (centres undefined)	-55*	-3%	?	19%	8%	-3%
O=C(COc1ccc(F)cc1)NCc1ccc2c(c1)CCN2C(=O)c1ccc(F)cc1	.	-1%	-32%	-16%	-19%	-23%
COc1ccccc1CNC(=O)C1CCN(Cc2nc(-c3ccc(OC)c(OC)c3)oc2C)CC1	.	5%	-4%	-2%	-13%	?
CCN1/C(=C/c2cccc[n+]2C)Sc2ccc(OC)cc21	?	.	4µM*	-18%	2.6µM*	2.3µM*
CC(=O)c1ccc(N2CCN(C(=O)C3CCCN(c4ncnc5c4nc4n5CCCCC4)C3)CC2)cc1 (centres undefined)	0	6%	1%	-13%	15µM*	15µM*
O=C(NCCC1=CCCCC1)c1ccc2c(c1)N(Cc1ccc(Cl)cc1)C(=O)c1ccccc1S2=O (centres undefined)	.	0%	-3%	-23%	?	?
CC[C@H](C)[C@@H](NC(=O)O[C@@H]1C(=O)c2cc(OC)ccc2O[C@H]1c1ccc(OC)c(Br)c1)C(=O)OC	?	2%	?	-6%	?	18µM*
Oc1ccc(CCNc2ncnc3ccc(Cl)cc23)cc1	46	.	-4%	-20%	2.6µM*	2.3µM*
Cc1ccccc1OCCSc1nc2ccc(NC(=O)c3ccccc3)cc2s1	.	-1%	-19%	-22%	-70%	?
Cc1cc(Br)cn2c(Cc3ccsc3)c(-c3ccc(F)cc3)nc12	74	.	-21%	-28%	-24%	15µM*
C=CC[C@@H](Cc1ccc(F)cc1)C(=O)OC[C@H]1CCCN1C(=O)[C@@H](CC=C)CC(=O)N[C@@H](CO)Cc1ccccc1	-6	-3%	?	-10%	12µM*	12µM*
COc1ccc(S(=O)(=O)c2cnc3ccc(Cl)cc3c2N2CCCCC2C)cc1 (centres undefined)	.	3%	?	-60%	16µM*	23µM*
Cc1cccc(NC(=S)NCCc2c[nH]c3ccccc23)c1	2	-5%	-53%	1%	?	?
Cc1nc(C)n(CC(=O)N2CCOc3ccc(CN4CCN(C)C[C@@H]4c4ccccc4)cc3C2)n1	.	.	.	.	-9%[9.04 µM]	-16%
